# According to the supplement of paper PMC9446081:
# Screen size: about 39,000 compounds; about 220 (0.56%) showed activity. Shown is part of a subset that was picked to be rich in actives.
# System: Escherichia coli K-12 BW25113
# Assay: relative growth (OD600 normalised to plate interquartile mean) (fraction); higher = less growth inhibition, active = 0.2 or less
# Settings: 50 µM; LB; incubation time: overnight (16-24 h)
# 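Also: Wild-type cells incubated without shaking, value is the mean of two biological replicates.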
row,Compound,relative growth
1,CN(C)C(=O)[C@]1(Cc2ccccc2CN=[N+]=[N-])N=C(c2ccc(OCCCO)cc2)O[C@@H]1c1ccccc1N=[N+]=[N-],1.02 (inactive)
2,CC(=O)OC1CC(OC2C(O)CC(OC3C(O)CC(OC4CCC5(C)C(CCC6C5CC(O)C5(C)C(C7=CC(=O)OC7)CCC65O)C4)OC3C)OC2C)OC(C)C1OC1OC(CO)C(O)C(O)C1O (centres undefined),0.995 (inactive)
3,CC=C1CC(C)C(O)(CO)C(=O)OCC2=CCN3CCC(OC1=O)C23 (centres undefined),1.04 (inactive)
4,CC(C)=CCCC1(C)C=Cc2c(O)c3c(c(CC=C(C)C)c2O1)OC12C(=CC4CC1C(C)(C)OC2(CC=C(C)C(=O)O)C4=O)C3=O (centres undefined),1.01 (inactive)
5,O=C1[O][SbH]23[O]C(=O)[C@H]([O]2)[C@H]2[O][SbH]4([O]C(=O)[C@H]([O]4)[C@H]1[O]3)[O]C2=O,0.313 (inactive)
6,Cc1ccc(OC(=O)N(C)C[C@H]2OCc3ccccc3-c3c(n(C)c4ccccc34)C(=O)N([C@H](C)CO)C[C@@H]2C)cc1,1 (inactive)
7,CO[C@H]1C[C@H](O[C@H]2CC[C@]3(C=O)[C@H]4CC[C@]5(C)[C@@H](C6=CC(=O)OC6)CC[C@]5(O)[C@@H]4CC[C@]3(O)C2)O[C@H](C)[C@H]1O,0.98 (inactive)
8,CCn1nc(-c2cccnc2)nc2c(=O)n(C)c(=O)nc1-2,0.846 (inactive)
9,C[C@@H]1CC[C@@]2(OC1)O[C@H]1C[C@H]3[C@@H]4CC=C5C[C@@H](O[C@@H]6O[C@H](CO)[C@@H](O[C@@H]7O[C@@H](C)[C@H](O)[C@@H](O)[C@H]7O)[C@H](O)[C@H]6O[C@@H]6O[C@@H](C)[C@H](O)[C@@H](O)[C@H]6O)CC[C@]5(C)[C@H]4CC[C@]3(C)[C@H]1[C@@H]2C,0.913 (inactive)
10,CC1OC(OC2CCC3(C=O)C4CCC5(C)C(C6=CC(=O)OC6)CCC5(O)C4CCC3(O)C2)C(O)C(O)C1O (centres undefined),1.15 (inactive)
11,CCCCCCCCCCCCCCCC[N+](C)(C)C.[Br-],0.0522 (active)
12,O=S(=O)(O)O.Oc1cccc2cccnc12,0.0986 (active)
13,CN1[C@@H]2CC[C@@H]1C[C@H](O)C2 (some centres undefined),1.01 (inactive)
14,CC1=C(O)C(=O)C=C2C1=CC=C1C2(C)CCC2(C)C3CC(C)(C(=O)O)CCC3(C)CCC12C (centres undefined),1.02 (inactive)
15,CO[C@@H]1C=C[C@@H]2[C@H]1N2CCO (some centres undefined),0.968 (inactive)
16,NNc1ccn([C@H]2O[C@@H](CO)[C@@H](O)[C@@H]2O)c(=O)n1,0.394 (inactive)
17,C[N+](C)(C)CCCl,1 (inactive)
18,CC1OC(OC2CC(O)C3(CO)C4C(O)CC5(C)C(C6=CC(=O)OC6)CCC5(O)C4CCC3(O)C2)C(O)C(O)C1O.O.O.O.O.O.O.O.O (centres undefined),1.01 (inactive)
19,C=C(C)[C@@H]1CCC(C)=C[C@H]1c1c(O)cc(CCCCC)cc1O,1.01 (inactive)
20,CC(C)(O)/C=C/C(=O)[C@](C)(O)[C@H]1[C@H](O)C[C@@]2(C)[C@H]3CC=C4[C@@H](CC(=O)C(=O)C4(C)C)[C@]3(C)C(=O)C[C@]12C,0.979 (inactive)
21,Cc1nc(-c2ccc(-c3ccc(C(=O)N4CCc5cc6c(cc54)C4(CCN(C)CC4)CO6)cc3)c(C)c2)no1,0.932 (inactive)
22,[O-][n+]1ccccc1[S][Zn][S]c1cccc[n+]1[O-],0.0506 (active)
23,C[N+](C)(C)CCCCCCCCCC[N+](C)(C)C.[Br-].[Br-],1.05 (inactive)
24,COc1ccc(C(CN(C)C)C2(O)CCCCC2)cc1.Cl (centres undefined),1.14 (inactive)
25,CNC1C(O)C(OC2C(N)CC(N)C(OC3OC(C(C)O)C(O)C(O)C3N)C2O)OCC1(C)O (centres undefined),0.0438 (active)

row,Compound,relative growth
1,Cc1cc(O)c2c(=O)c3c(O)cc(O)c4c5c(O)cc(O)c6c(=O)c7c(O)cc(C)c8c1c2c(c34)c(c78)c65,1.61 (inactive)
2,OCCN(CCO)CCO,0.97 (inactive)
3,CC(=O)OC[C@]12CCC(C)=C[C@H]1O[C@@H]1[C@H](O)[C@@H](OC(C)=O)[C@@]2(C)[C@]12CO2,0.969 (inactive)
4,C=CCN1C(=O)NC(=O)/C(=C/c2ccco2)C1=O,0.971 (inactive)
5,NC(=O)c1ccc(N)nc1,0.986 (inactive)
6,CN1C(=O)[C@@]23C[C@]4([C@@]56C[C@]78SS[C@](CO)(C(=O)N7[C@@H]5Nc5ccccc56)N(C)C8=O)c5ccccc5N[C@H]4N2C(=O)[C@@]1(CO)SS3,0.917 (inactive)
7,OCC(Br)(Br)Br,1.02 (inactive)
8,CC(=O)[O][Hg][c]1ccccc1,0.0564 (active)
9,CC(C)C12OC1C1OC13C1(C)CCC4=C(COC4=O)C1CC1OC13C2O (centres undefined),0.947 (inactive)
10,CN1C(=O)[C@]23CC4=CC=C[C@H](O)[C@H]4N2C(=O)[C@@]1(CO)SS3,0.0665 (active)
11,Cc1c(N)nc([C@H](CC(N)=O)NC[C@@H](N)C(N)=O)nc1C(=O)N[C@H](C(=O)N[C@@H](C)[C@H](O)[C@@H](C)C(=O)N[C@@H](C(=O)NCCc1nc(-c2nc(C(=O)NCCC[S+](C)C)cs2)cs1)[C@@H](C)O)[C@@H](O[C@H]1O[C@H](CO)[C@H](O)[C@@H](O)[C@H]1O[C@H]1O[C@H](CO)[C@@H](O)[C@H](OC(N)=O)[C@@H]1O)c1c[nH]cn1,0.0355 (active)
12,CC(=O)OC1CC2(C)C(c3ccoc3)CC3OC32C2(C)C(=O)C(O)=C3C(C)(C)C(=O)C=CC3(C)C12 (centres undefined),1.06 (inactive)
13,CC(C)(C)c1ccc(O)cc1,0.998 (inactive)
14,CCCN1CC(CSC)CC2c3cccc4[nH]cc(c34)CC21.CS(=O)(=O)O (centres undefined),1.15 (inactive)
15,CCC(N)C(O)c1ccc(O)c(O)c1.Cl (centres undefined),0.99 (inactive)
16,Cc1nn[nH]n1,0.979 (inactive)
17,CCn1cc(C(=O)[O-])c(=O)c2cc3c(cc21)OCO3.[K+],0.0482 (active)
18,CC12CCC3C(CCC4(O)CC(O)CCC34C=O)C1(O)CCC2C1=CC(=O)OC1 (centres undefined),0.972 (inactive)
19,NC(=O)c1cn([C@H]2O[C@@H](CO)[C@H](O)[C@@H]2O)c2ncnc(N)c12,0.892 (inactive)
20,NCC(=O)c1ccccc1,1 (inactive)
21,C[C@]12C(=O)OC(=O)[C@]1(C)[C@H]1CC[C@H]2O1,0.97 (inactive)
22,C[C@@H]1O[C@@H](O[C@@H]2C[C@@H](O)[C@]3(CO)[C@H]4[C@H](O)C[C@]5(C)[C@@H](C6=CC(=O)OC6)CC[C@]5(O)[C@@H]4CC[C@]3(O)C2)[C@H](O)[C@H](O)[C@H]1O,0.995 (inactive)
23,Cn1ncnc2c(=O)n(C)c(=O)nc1-2,0.0341 (active)
24,COc1c(C[C@@H](C)O)c2c3c(C[C@@H](C)O)c(OC)c(=O)c4c(O)cc5c(c6c(cc(O)c(c1=O)c62)OCO5)c43,1.08 (inactive)
